The values below come from PubChem BioAssay AID602340 (Broad Institute, 2012).

In all, about 330,000 compounds went through this assay and about 2,600 (0.79%) were called active. Shown is part of a subset that was picked to be rich in actives. Unmarked numbers belong to inactive results.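 Rule for the calls: active = mean ATP rescue above about 67%, or every replicate alone reaching that limit (limit read from the data, passing the limit was not always enough); inconclusive = no clear call, values can overlap the other calls; inactive = mean under the limit and some replicate under it.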

This test can be described thus: suppressors of statin myotoxicity in C2C12 myotubes, primary screen, cell-based, single point, plate reader (AID 602340).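 Note: myotubes were challenged with 10 µM simvastatin during compound exposure.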 To be noted: C2C12 myotubes + simvastatin, ATP luminescence, 48 h; at 7.49 µM; hits give high values; scaled: DMSO 0, geranylgeraniol control 100.
In the case of `C[C@H]1CN([C@@H](C)CO)C(=O)c2c(c3ccccc3n2C)-c2ccccc2CO[C@H]1CN(C)C(=O)Nc1ccc(F)cc1`, the rescue of ATP level is 19.1%.
Turning to `Fc1ccccc1OCCCCn1cncn1`, the rescue of ATP level was 109% (active).
The figure for `CCC1(CC)NC(=O)N(CC(=O)OCC(=O)c2cc(C)c(C)cc2C)C1=O` is 8.64%; for `COc1ccc(S(=O)(=O)Nc2ccc3c(c2)C(=O)N([C@@H](C)CO)C[C@H](C)[C@H](CN(C)Cc2ccc4c(c2)OCO4)OCCCC[C@H](C)O3)cc1` it is -65.3%; for `C[C@@H]1CN([C@@H](C)CO)C(=O)c2cc(C3=CCCCC3)cnc2O[C@H]1CN(C)CC1CCOCC1` it is -11.9%.
Regarding `O=C(C[C@@H]1CC[C@@H]2[C@H](COC[C@H](O)CN2CC2CCOCC2)O1)NCC1CCCCC1`, the rescue of ATP level is 1.6%.
Take `O=C(C[C@H]1CC[C@@H](NC(=O)Nc2cc(F)ccc2F)[C@@H](CO)O1)NCc1ccncn1`: the rescue of ATP level was -2.36%.
As to `CO[C@H]1CN(C)C(=O)c2ccc(NC(=O)C3CC3)cc2OC[C@H](C)N(CCc2ccccc2)C[C@H]1C`, the rescue of ATP level is 15.6%.
The value for `C[C@@H]1CN([C@H](C)CO)C(=O)c2cccc(NC(=O)Nc3cccc4ccccc34)c2O[C@@H]1CN(C)C(=O)Nc1ccc(F)cc1` was 98.6% (active); that for `CO[C@H]1CN(C)C(=O)c2cc(NC(=O)c3ccc4c(c3)OCO4)ccc2OC[C@@H](C)N(CCC(F)(F)F)C[C@H]1C` was 6.03%; that for `Cc1cc(NCc2ccco2)n2c(nc3ccccc32)c1C#N` was -35.7%.
On to `CNC(=O)C[C@H]1CC[C@H]2[C@H](COc3ccc(NC(=O)c4cc(C)on4)cc3C(=O)N2C)O1`, for which the rescue of ATP level was 7.63%.
The value for `C[C@H]1CN([C@@H](C)CO)C(=O)Cc2cc(NC(=O)Cn3cnnn3)ccc2O[C@H]1CN(C)Cc1ccc(C(=O)O)cc1` was -21.6%; that for `C[C@H](CO)N1C[C@H](C)[C@H](CN(C)C(=O)Nc2cccc3ccccc23)OCCCC[C@H](C)Oc2ccc(NC(=O)Nc3ccc4c(c3)OCO4)cc2C1=O` was 90.3% (active).
With `C[C@H](O)C#Cc1cnc2c(c1)C(=O)N([C@@H](C)CO)C[C@H](C)[C@@H](CN(C)C(=O)c1ccncc1)O2`, the rescue of ATP level was 8.21%.
The figure for `COc1ccccc1N1CCN(C(=O)CSc2nnc(-c3ccoc3C)o2)CC1` is 2.45%; for `CC1(C)Cc2cccc(OCC(=O)Nc3nccs3)c2O1` it is 0.639%; for `CC(C)C#Cc1ccc2c(c1)O[C@@H](CN(C)C(=O)CN(C)C)[C@@H](C)CN([C@H](C)CO)S2(=O)=O` it is -17.5%.
The figure for `Cc1cc(C(=O)OCC(=O)c2c(N)n(C)c(=O)n(C)c2=O)c(C)o1` is 148% (active).
For the compound `O=C(C[C@@H]1C=C[C@H](NC(=O)c2ccc3c(c2)OCO3)[C@H](CO)O1)NCc1ccc(Oc2ccccc2)cc1`, the rescue of ATP level is 8.65%.
On to `CCc1noc(C)c1C(=O)Nc1nc(-c2ccccc2)cs1`, for which the rescue of ATP level was -35.8%.
As to `CC(=O)c1ccc(NC(=O)c2cc(-c3cccs3)on2)cc1`, the rescue of ATP level is -12.8%.
The value for `CCC(=O)N(C)C[C@H]1[C@H](c2ccc(C3=CCCCC3)cc2)[C@@H](CO)N1C(C)=O` was 16.5%.
The figure for `CCCNC(=O)N1[C@H](CNC(C)=O)[C@@H](c2ccc(C3=CCCC3)cc2)[C@@H]1CO` is 17.7%; for `CO[C@@H]1CN(C)C(=O)c2cc(NS(=O)(=O)CC(F)(F)F)ccc2OC[C@@H](C)N(Cc2ccccn2)C[C@H]1C` it is -12.7%.
As for `CCN(CC)Cc1csc2ccc(Br)cc12`, the rescue of ATP level is 100% (active).
Take `Cc1ccc(S(=O)(=O)N2[C@@H](c3ccccc3F)C(C(=O)O)=CC[C@H]2c2ccc(Cl)cc2)cc1`: the rescue of ATP level was 21.4%.
As for `CNC(=O)C[C@H]1CC[C@@H]2[C@H](COc3ccc(NC(=O)Nc4cccc(F)c4)cc3C(=O)N2C)O1`, the rescue of ATP level is -6.73%.
The figure for `O=C(Nc1ccccc1[N+](=O)[O-])C1C(c2ccccc2)=C1c1ccccc1` is 2.4%.
For the compound `CN1C(=O)c2cc(NS(=O)(=O)c3ccc(F)cc3)ccc2OC[C@@H]2O[C@@H](CC(=O)O)CC[C@H]21`, the rescue of ATP level was 1.01%.
The figure for `C[C@@H]1CCCCO[C@@H](CN(C)Cc2ccc(Cl)c(Cl)c2)[C@@H](C)CN([C@@H](C)CO)C(=O)c2cc(NS(C)(=O)=O)ccc2O1` is -1.95%; for `O=C(Nc1ccccc1-c1ccccc1)c1ccccc1[N+](=O)[O-]` it is 9.09%.
Take `O=C(c1ccc2c(c1)C(=O)N(c1ccc(Cl)cc1)C2=O)N1CCN(c2ccccn2)CC1`: the rescue of ATP level is 135% (active).
In the case of `CO[C@@H]1CN(C)C(=O)c2cc(NC(=O)NC(C)C)ccc2OC[C@@H](C)N(CC2CC2)C[C@@H]1C`, the rescue of ATP level was 3.47%.
With `COCC(=O)Nc1ccc2c(c1)OC[C@@H](C)N(C(=O)CC1CC1)C[C@@H](C)[C@@H](OC)CN(C)C2=O`, the rescue of ATP level was 15.1%.
The value for `C[C@@H]1CN([C@@H](C)CO)C(=O)c2cc(C#CC(C)(C)O)cnc2O[C@@H]1CN(C)C(=O)C1CCOCC1` was 16.9%.
The value for `O=C(Nc1ccccc1)Oc1cccc2cccnc12` was 101% (active); that for `CC1(C)Cc2cccc(OCC(=O)NCc3ccccc3)c2O1` was 1.33%; that for `CC(=O)NC[C@H]1[C@H](c2ccccc2)[C@@H](CO)N1C(=O)Cc1cccnc1` was 7.36%.
Regarding `Cn1c(=O)c2c(nc(CN3CCOCC3)n2Cc2ccccc2)n(C)c1=O`, the rescue of ATP level was 2.6%.
With `COc1ccccc1C(=O)NC(=S)Nc1ccccc1N1CCCCC1`, the rescue of ATP level was 0.351%.
The figure for `COc1ccc(C2(c3ccc(OC)cc3)NC(=O)N(CC(=O)Nc3cc(C)on3)C2=O)cc1` is -1.37%; for `C[C@@H]1CN([C@@H](C)CO)C(=O)Cc2cc(NS(=O)(=O)c3ccc(Cl)cc3)ccc2O[C@H]1CN(C)C(=O)Nc1cccc2ccccc12` it is 25%.
For the compound `COc1cccc(NC(=O)N(C)C[C@@H]2Oc3ncc(Br)cc3C(=O)N([C@@H](C)CO)C[C@H]2C)c1`, the rescue of ATP level was 17.2%.
Take `C/C(=N\NC(=O)c1nc(C)cc(C)n1)c1ccccc1`: the rescue of ATP level is 121% (active).
Consider `C[C@@H]1CN([C@H](C)CO)C(=O)c2cccc(NS(=O)(=O)c3ccc(Cl)cc3)c2O[C@H]1CN(C)C(=O)NC1CCCCC1`, for which the rescue of ATP level is 36.6%.
The figure for `COc1ccccc1-c1ccc2c(c1)O[C@@H](CN(C)CC1CCOCC1)[C@H](C)CN([C@@H](C)CO)S2(=O)=O` is -91.2%; for `CN(CCO)Cc1csc2ccc(Br)cc12` it is 14.5%; for `COc1ccc(C2=NN(C(=O)CSc3nnnn3C)C(c3ccco3)C2)cc1` (configuration not stated) it is -6.88%.
The figure for `O=C(O)c1ccccc1NC(=S)NC(NC(=O)c1ccccc1[N+](=O)[O-])C(Cl)(Cl)Cl` (configuration not stated) is 108% (active).
The value for `Cc1ccccc1-n1c(SCC(=O)Nc2cccc3ccccc23)nc(O)cc1=O` was 7.58%; that for `C[C@@H]1CN([C@H](C)CO)C(=O)c2cccc(NS(=O)(=O)c3ccc(F)cc3)c2O[C@@H]1CN(C)C(=O)Nc1ccc(F)cc1` was 3.07%; that for `C[C@@H]1CCCCO[C@H](CN(C)C(=O)Nc2cccc3ccccc23)[C@H](C)CN([C@H](C)CO)C(=O)c2cc(NS(=O)(=O)c3cccs3)ccc2O1` was 28.4%.
In the case of `COc1ccc(O)c(/C=N/N=C/c2cccc([N+](=O)[O-])c2)c1`, the rescue of ATP level was 9.95%.
The value for `O=C(N/N=C/c1cccc(Br)c1)c1ccc(N2CCCC2=O)cc1` was -20%; that for `C=CCNC(=S)N/N=C/c1ccc(OCc2ccccc2)cc1` was 106% (active); that for `Cc1noc(C)c1NC(=O)N(C)C[C@H]1Oc2c(NC(=O)c3nc4ccccc4s3)cccc2C(=O)N([C@@H](C)CO)C[C@@H]1C` was -9.27%.
For `CCOC(=O)c1cc2sccc2n1Cc1ccc(C#N)cc1`, the rescue of ATP level is 29.8%.
The value for `O=C(NCCc1ccccc1)C1CC1` was 7.36%; that for `NC(N)=Nc1nc(-c2ccccc2)c2cc(Cl)ccc2n1` was -791%; that for `COc1ccc(NS(=O)(=O)c2ccc(NC(=O)C(C)(C(F)(F)F)C(F)(F)F)cc2)nn1` was 113% (active).
Take `COC(=O)C[C@H]1CC[C@H](NC(=O)Nc2ccc(C(F)(F)F)cc2)[C@H](CO)O1`: the rescue of ATP level was -6.07%.
The figure for `CO[C@@H]1CC[C@@H]2CCOc3ccc(C#N)cc3C(=O)N(C)[C@H](C)C(=O)N(C)C[C@@H]1O2` is 4.94%.
The figure for `COc1ccccc1CNC(=O)C[C@@H]1CC[C@H](NC(=O)CN(C)C)[C@@H](CO)O1` is 2.77%; for `CC(C)NC(=O)Nc1ccc2c(c1)CC(=O)N([C@H](C)CO)C[C@H](C)[C@@H](CN(C)C(=O)Nc1ccc(F)cc1)O2` it is -12.6%.
Consider `Cc1cccc(-c2ccc([C@@H]3[C@H](CO)N4CCCCN(C(=O)c5ccc6c(c5)OCO6)C[C@@H]34)cc2)c1`, for which the rescue of ATP level is -11.7%.
On to `Cc1ccc(SCC(=O)NNC(=O)c2ccc(S(C)(=O)=O)cc2)cc1`, for which the rescue of ATP level is 90% (active).
With `COc1ccc(NC(=O)N(C)C[C@H]2Oc3ccc(N(C)C)cc3C(=O)N([C@H](C)CO)C[C@H]2C)cc1`, the rescue of ATP level was 34.1%.
The value for `CC(C)NC(=O)Nc1ccc2c(c1)C(=O)N([C@@H](C)CO)C[C@@H](C)[C@H](CN(C)Cc1ccc(C(=O)O)cc1)O2` was 6.31%; that for `C[C@@H]1CN([C@@H](C)CO)C(=O)c2cc(C#CCN(C)C)cnc2O[C@H]1CN(C)S(=O)(=O)c1cn(C)cn1` was -11.7%.
The value for `O=C(NCc1ccco1)c1cc2sccc2n1Cc1ccc(F)cc1` was 160% (active); that for `CCOC(=O)C1CCN(C(=O)CSc2cc(=O)n(C)c3ccccc23)CC1` was 4.85%.
The figure for `CO[C@H]1CN(C)C(=O)c2ccc(NS(C)(=O)=O)cc2OC[C@@H](C)N(C(=O)c2ccc3c(c2)OCO3)C[C@@H]1C` is -7.88%.
Consider `Cc1ccc(SCC(=O)NC(=O)NCc2ccco2)c(C)c1`, for which the rescue of ATP level is 95.8% (active).
On to `Cn1c(SCC(=O)Nc2ccc(Cl)cc2)nc(O)cc1=O`, for which the rescue of ATP level is 21.6%.
The figure for `COC(=O)c1ccc(CN2C(=O)NC(c3ccccc3)(c3ccccc3)C2=O)o1` is 1.69%; for `CCCNC(=O)C[C@H]1C[C@@H]2c3cc(NC(=O)C4CCOCC4)ccc3O[C@@H]2[C@@H](CO)O1` it is -1.71%.
